The text below walks through data of PubChem BioAssay.

The source made the active and inactive calls. Unless noted, the rule behind the calls is not given here.

Assay [1] deals with Wnt5a (protein binding on small-molecule microarray). Put plainly: small molecules binding Wnt5a protein – biophysical, small-molecule microarray, 635/667 nm fluorescence, primary screen (AID 1142).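 Note: fluorescence read at 667 nm with signal to noise per printed feature.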 As to conditions: 635 nm fluorescence, higher = more signal.
Assay [2] in a line: ATP-based viability of Huh7 replicon cells – cell-based, CellTiter-Glo luminescence, basal, 48 h, cytotoxicity control for HCV replication inhibitor project, primary screen (AID 1143).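 Note: Huh7 hepatoma cells carrying a hepatitis C replication reporter with no stimulus; test concentration not given here.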 The following applies: higher = more signal, called active from +8 up or from −8 down. For orientation: A replicon is a self-replicating genome or part of one, used to study replication in cells.

Assay [3] can be described thus: Pseudomonas biofilm growth suppression – PAO1 strain, BacTiter-Glo luminescence, LB-PBS, primary screen (AID 1144). As to conditions: P. aeruginosa PAO1 biofilm, 12 h, higher = more signal.
Assay [4] is described as follows: basal CRE-LacZ reporter activity in PC12 – cell-based, unstimulated, primary screen (AID 1145). As to conditions: no forskolin, luminescence, 4.5 h, higher = more signal, called active from +8 up or from −8 down.
Assay [5] in a line: forskolin-driven CRE-LacZ activity in PC12 – cell-based, CRE-LacZ reporter, forskolin-stimulated, primary screen (AID 1146).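 Note: PC12 cells with 6xCRE LacZ reporter stimulated by forskolin 10 µM; beta-galactosidase reporter signal reflecting CREB driven transcription.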 The following applies: luminescence, 4.5 h, higher = more signal, called active from +8 up or from −8 down.
Assay [6] concerns the target Streptavidin (Streptomyces avidinii) (UniProt P22629). The assay is described as follows: compounds binding control protein streptavidin – biophysical, small-molecule microarray, 635/667 nm fluorescence, artefact control for SMM compound annotation, primary screen (AID 1147).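 Note: signal reflects streptavidin binding to arrayed compounds as a control protein.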 The following applies: higher = more signal.
Assay [7] is described as follows: probe aInhba binding on compound microarray – biochemical, small-molecule microarray, 635/667 nm fluorescence, primary screen (AID 1148).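 Note: score merges 667nm spot fluorescence with signal-to-noise for antibody binding to printed compounds.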 As to conditions: higher = more signal.
Assay [8] concerns the target Torsin-1A (Homo sapiens) (UniProt O14656). The assay is described as follows: TOR1A wild-type binding on microarray – cell lysate, small-molecule microarray, lysate, 635/667 nm, primary screen (AID 1149). The following applies: COS7 hTOR1A-WT lysate, 635 nm fluorescence, higher = more signal.
The target is the same in assay [9]. Put plainly: torsin A mutant lysate binding on microarrays – cell lysate, small-molecule microarray, COS7 lysate, 635/667 nm fluorescence, primary screen (AID 1150).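 Note: score pools 667 nm emission and signal to noise measuring lysate protein binding.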 The following applies: COS7 hTOR1A mutant lysate, 635 nm fluorescence, higher = more signal.
Assay [10] has as its system Sonic hedgehog protein (Shh). Put plainly: Sonic hedgehog microarray binding compounds – biochemical, small-molecule microarray, 635/667 nm fluorescence, primary screen (AID 1151).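 Note: Shh protein binding to compounds spotted on small-molecule microarray slides; score combines spot fluorescence intensity with signal-to-noise across triplicate slides.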 The following applies: 635 nm fluorescence, higher = more signal.
Assay [11] is described as follows: optical density shifts of acrAB sulA E. coli – strain DRC41, OD650, 48 h, E. coli filamentation inducer project, primary screen (AID 1152).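 Note: E. coli MC1000 strain DRC41 lacking acrAB efflux pump and sulA.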 The following applies: higher = more signal, called active from +8 up or from −8 down.
The nature of assay [12]: probe aLefty1 binding on compound microarray – biochemical, small-molecule microarray, 635/667 nm fluorescence, primary screen (AID 1153).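 Note: score merges spot fluorescence with signal-to-noise ratio from the scanned slide images.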 As to conditions: higher = more signal.
A short description of assay [13]: plasmodial surface anion channel blockers, osmotic lysis – cell-based, P. falciparum Indochina, OD700, 1 h, primary screen (AID 1154). As to conditions: P. falciparum Indochina infected RBC osmotic lysis, higher = more signal, called active from +8 up or from −8 down.
Assay [14] is described as follows: plasmodial surface anion channel blockers, osmotic lysis – cell-based, P. falciparum Indochina, OD700, 2 h, primary screen (AID 1155).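 Note: lysis reports solute entry through the parasite surface anion channel PSAC.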 As to conditions: P. falciparum Indochina infected erythrocytes, higher = more signal, called active from +8 up or from −8 down.
A short description of assay [15]: changes in parasitized red cell lysis, either direction – P. falciparum Indochina, OD700, 3 h, PSAC antagonist project, primary screen (AID 1156). The following applies: P. falciparum-infected erythrocytes, osmotic lysis, higher = more signal, called active from +8 up or from −8 down.
Assay [16] in a line: plasmodial surface anion channel blockers, osmotic lysis – cell-based, P. falciparum Indochina, OD700, 18 h, primary screen (AID 1157). The following applies: P. falciparum Indochina infected erythrocytes, osmotic lysis OD700, 18 h; higher = more signal, called active from +8 up or from −8 down.
A short description of assay [17]: S6 kinase pathway phospho-S6 level changes – cell-based, A549, cytoblot, luminescence, serum-stimulated, primary screen (AID 1158).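 Note: serum-stimulated A549 lung adenocarcinoma cells; signal is phosphorylated S6 detected by cytoblot immunostaining with HRP secondary.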 As to conditions: 5 h, higher = more signal.
Assay [18] has as its target NADPH oxidase 2 (Homo sapiens) (UniProt P04839). The assay is described as follows: compounds shifting NOX2 Amplex Red fluorescence – cell-based, HEK293-NOX2, PMA-stimulated, NOX inhibitor project, primary screen (AID 1159). Note: test concentration not given here. The following applies: 45 min, higher = more signal, called active from +8 up or from −8 down.
Assay [19] concerns the target NADPH oxidase 4 (Homo sapiens) (UniProt Q9NPH5). Put plainly: compounds shifting NOX4 Amplex Red fluorescence – cell-based, HEK293-NOX4, tetracycline-induced, NOX inhibitor project, primary screen (AID 1160). As to conditions: HEK293-NOX4, Amplex Red H2O2 fluorescence, 45 min; higher = more signal, called active from +8 up or from −8 down.
Assay [20] has as its target NADPH oxidase 5 (Homo sapiens) (UniProt Q96PH1). Put plainly: compounds shifting NOX5 Amplex Red fluorescence – cell-based, HEK293-NOX5, NOX inhibitor project, primary screen (AID 1161). The following applies: HEK293-NOX5, ionomycin, 45 min, higher = more signal.

Chain of Streptavidin (Streptomyces avidinii) (P22629 whole entry, looked up): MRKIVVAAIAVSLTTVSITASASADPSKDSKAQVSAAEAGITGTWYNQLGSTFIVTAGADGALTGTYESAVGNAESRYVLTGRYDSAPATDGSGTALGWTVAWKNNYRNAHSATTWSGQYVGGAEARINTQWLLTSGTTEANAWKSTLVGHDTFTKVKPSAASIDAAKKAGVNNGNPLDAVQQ
Chain of Torsin-1A (Homo sapiens) (O14656 whole entry, looked up): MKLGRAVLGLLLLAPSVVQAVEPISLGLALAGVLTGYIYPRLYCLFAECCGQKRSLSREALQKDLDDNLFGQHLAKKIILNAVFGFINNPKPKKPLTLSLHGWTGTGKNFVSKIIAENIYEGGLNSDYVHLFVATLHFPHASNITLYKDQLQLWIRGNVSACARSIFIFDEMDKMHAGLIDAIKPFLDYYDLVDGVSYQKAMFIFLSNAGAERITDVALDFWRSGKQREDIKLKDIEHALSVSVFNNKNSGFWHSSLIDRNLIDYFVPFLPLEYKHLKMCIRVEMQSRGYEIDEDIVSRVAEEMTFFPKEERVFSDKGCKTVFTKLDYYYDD
Chain of NADPH oxidase 4 (Homo sapiens) (Q9NPH5 whole entry, looked up): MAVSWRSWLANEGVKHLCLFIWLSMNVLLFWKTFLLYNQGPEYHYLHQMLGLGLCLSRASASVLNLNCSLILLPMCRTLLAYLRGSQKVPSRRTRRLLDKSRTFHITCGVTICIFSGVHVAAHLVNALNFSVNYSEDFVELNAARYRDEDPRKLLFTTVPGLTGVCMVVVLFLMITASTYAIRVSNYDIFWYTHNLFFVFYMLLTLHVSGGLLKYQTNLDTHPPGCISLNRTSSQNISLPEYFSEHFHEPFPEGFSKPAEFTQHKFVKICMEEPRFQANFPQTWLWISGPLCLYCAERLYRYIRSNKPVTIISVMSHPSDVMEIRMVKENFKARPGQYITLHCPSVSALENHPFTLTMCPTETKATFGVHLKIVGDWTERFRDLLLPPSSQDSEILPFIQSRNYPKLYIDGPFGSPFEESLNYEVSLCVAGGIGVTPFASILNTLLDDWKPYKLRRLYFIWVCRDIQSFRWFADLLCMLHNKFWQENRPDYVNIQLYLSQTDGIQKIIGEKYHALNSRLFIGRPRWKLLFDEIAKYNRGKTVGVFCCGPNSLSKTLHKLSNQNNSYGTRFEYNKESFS
Chain of NADPH oxidase 5 (Homo sapiens) (Q96PH1 whole entry, looked up): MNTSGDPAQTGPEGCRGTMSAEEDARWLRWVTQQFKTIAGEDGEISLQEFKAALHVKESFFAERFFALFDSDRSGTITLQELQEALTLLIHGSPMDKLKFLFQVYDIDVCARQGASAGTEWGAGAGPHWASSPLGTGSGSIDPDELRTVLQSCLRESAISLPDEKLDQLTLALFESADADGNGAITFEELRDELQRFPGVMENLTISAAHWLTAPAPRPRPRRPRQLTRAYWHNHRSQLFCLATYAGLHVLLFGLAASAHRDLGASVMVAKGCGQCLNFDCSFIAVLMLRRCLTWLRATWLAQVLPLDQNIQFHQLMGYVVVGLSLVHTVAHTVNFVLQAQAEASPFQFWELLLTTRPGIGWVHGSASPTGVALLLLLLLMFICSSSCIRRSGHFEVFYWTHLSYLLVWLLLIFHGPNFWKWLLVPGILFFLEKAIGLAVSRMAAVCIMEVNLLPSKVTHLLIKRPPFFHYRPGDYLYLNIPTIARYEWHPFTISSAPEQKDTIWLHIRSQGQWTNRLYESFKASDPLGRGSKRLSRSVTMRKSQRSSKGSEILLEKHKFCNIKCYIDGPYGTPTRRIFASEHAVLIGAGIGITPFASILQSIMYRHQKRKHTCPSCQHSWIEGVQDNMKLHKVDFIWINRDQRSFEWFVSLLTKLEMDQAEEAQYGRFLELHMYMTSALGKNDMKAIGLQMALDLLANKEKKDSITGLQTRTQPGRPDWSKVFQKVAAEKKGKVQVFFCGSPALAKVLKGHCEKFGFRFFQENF
Chain of NADPH oxidase 2 (Homo sapiens) (P04839 whole entry, looked up): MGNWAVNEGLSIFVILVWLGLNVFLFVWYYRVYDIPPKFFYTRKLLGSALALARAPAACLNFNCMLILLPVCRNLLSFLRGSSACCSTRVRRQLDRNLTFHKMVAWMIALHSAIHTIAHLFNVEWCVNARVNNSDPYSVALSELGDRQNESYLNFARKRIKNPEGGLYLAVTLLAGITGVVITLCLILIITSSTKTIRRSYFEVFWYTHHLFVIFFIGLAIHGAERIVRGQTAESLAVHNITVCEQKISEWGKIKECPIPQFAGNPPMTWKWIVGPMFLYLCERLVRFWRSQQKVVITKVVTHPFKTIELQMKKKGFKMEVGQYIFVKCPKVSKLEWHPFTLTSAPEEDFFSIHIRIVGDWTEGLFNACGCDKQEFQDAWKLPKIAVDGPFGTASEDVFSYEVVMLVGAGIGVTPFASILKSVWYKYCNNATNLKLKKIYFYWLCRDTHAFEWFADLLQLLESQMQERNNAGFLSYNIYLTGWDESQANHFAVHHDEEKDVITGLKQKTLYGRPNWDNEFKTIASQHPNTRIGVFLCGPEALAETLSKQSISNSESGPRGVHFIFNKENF

With `COC(=O)C(CC#Cc1ccc2c(c1)[C@]1(C(=O)N2)[C@H](C(=O)Nc2nc3ccccc3s2)[C@H]2C(=O)O[C@H](c3ccccc3)[C@H](c3ccccc3)N2[C@@H]1c1ccc(O)cc1)C(=O)OC`, the composite z-score in assay [1] was found to be 0.533; in assay [6] it was 0.906; in assay [7], 0.0487; in [8], 0.71; in [9], 0.964; in [10], 0.967. In assay [12], this compound came in with a composite z-score of 0.0809. For the same compound, the z-score in assay [2] was -1 (inactive); in assay [3], -0.672 (inactive); in assay [4], 0.155 (inactive); in assay [5], -0.669 (inactive); in assay [11] it was -1.2 (inactive); in assay [13], 1.14 (inactive). The z-score in [14] was 0.922 (inactive); in assay [15], -4.32 (inactive); in assay [16], 1.3 (inactive); in assay [17], 0.0065; in assay [18] it was 1.28 (inactive); in assay [19], 0.602 (inactive). Moreover, the z-score in [20] was -0.0824.

As for `CN(C)C(=O)[C@]1(Cc2ccccc2N=[N+]=[N-])N=C(c2ccc(OCCCO)cc2)O[C@@H]1c1ccccc1N=[N+]=[N-]`, the composite z-score was 0.46 in assay [1]; 1.41 in [6]; -0.0162 in assay [7]; 1.49 in [8]; 0.799 in assay [9]; 0.428 in assay [10]. In [12], this compound came in with a composite z-score of 0.431. For the same compound, the z-score in [2] was -4.48 (inactive); in [3], -0.938 (inactive); in [4] it was 0.0686 (inactive); in assay [5], -1 (inactive); in [11] it was 1.02 (inactive); in [13] it was 30.7 (active). The z-score in assay [14] is 25.6 (active); in assay [15], 1.15 (inactive); in assay [16] it was 7.43 (inactive); in [17] it was 2.53; in assay [18], -1.59 (inactive); in [19], 0.482 (inactive). Also, the z-score in [20] was 0.199.

As for `CC1CC/C=C\[C@H]2OC34C=CCN(C(C)(C)C)C(=O)[C@H]3N(C(C)CO)C(=O)[C@@H]4C2C(=O)O1` (stereo not given in full), the composite z-score in [1] was -0.273; in [6], -1.3; in assay [7] it was -0.128; in [8], -0.468; in assay [9], -0.441; in assay [10], 0.622. Moreover, the composite z-score in assay [12] is -0.0984. Further, the z-score in [2] is 0.4 (inactive); in assay [3], 1.01 (inactive); in assay [4] it was -0.22 (inactive); in assay [5] it was 0.826 (inactive); in assay [11], -0.265 (inactive); in [13], 1.42 (inactive). Further, the z-score was 0.576 (inactive) in assay [14]; 0.545 (inactive) in assay [15]; 0.355 (inactive) in [16]; 0.021 in [17]; 0.499 (inactive) in assay [18]; -0.812 (inactive) in [19]. Besides, the z-score in assay [20] came out at 1.65.

As for `CCOC(=O)C[C@H]1[C@H](OC(=O)c2ccc(C(=O)c3ccccc3)cc2)[C@@H](NC(=O)c2ccc3ccccc3n2)c2cc(OCCCO)ccc2N1C(=O)c1ccccc1`, the composite z-score came out at 0.369 in [1]; 0.616 in assay [6]; 0.0561 in assay [7]; 0.484 in assay [8]; 0.605 in assay [9]; 1.2 in [10]. Also, in [12], the composite z-score is -0.0683. In addition, the z-score in assay [2] is -0.0142 (inactive); in [3], 0.0839 (inactive); in assay [4], 0.498 (inactive); in assay [5], 0.0154 (inactive); in assay [11], -0.983 (inactive); in [13], 0.839 (inactive). The z-score in [14] is -0.136 (inactive); in assay [15], -0.883 (inactive); in assay [16], -0.232 (inactive); in [17], -0.322; in assay [18], 0.34 (inactive); in assay [19] it was 1.06 (inactive). The z-score in [20] stood at 1.2.
